Hits are enriched below; roughly 19% of the tested compounds scored in any of these assays.
HT1080 IDH1KD tx = toxicity to HT-1080 IDH1 knockdown cells (counter line) | Potency, µM (highest dose often 46.1 µM), for inactives: top-dose activity, negative = toxicity, hits mostly cytotoxic | HT-1080 IDH1 knockdown viability, ATP luminescence, 48 h | 360,000 tested, 2% active;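 note: potency is the fitted concentration of half-maximal effect; 0% = DMSO wells and -100% = cell-free medium wells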
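Using the IDH1-knockdown HT-1080 line run in the same batch and compound series as the NT line, viability after 48 h at 37 °C was determined by CellTiter-Glo luminescence and expressed as % activity.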
TDP1 cell CPT = DT40-hTDP1 cell growth loss with CPT; chicken DT40 Tdp1-/-;hTDP1 cells + 20 nM CPT, ATP luminescence, 48 h; Potency, µM (titrated, usually from 46.2 µM), for the others: at the top dose activity change, negative = growth inhibition, most hits filed as inhibitors; 420,000 tested, 12% active; AID 686979; note: potency is the fitted concentration of half-maximal effect; nearly all actives have a fitted effect of over 55% in size
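Chicken DT40 Tdp1-/- cells stably complemented with human TDP1 were seeded at 400 cells/well in medium containing 20 nM camptothecin, exposed to pin-transferred compounds, and grown at 37 °C for at least 48 hr. Viability was read as ATP luminescence.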
uPA surface inh = blocks generation of uPA at the cell surface; cell surface uPA generation assay, qHTS; Potency, µM (titrated, usually from 38.3 µM), for the others: top-dose activity change, negative = inhibition, most hits filed as inhibitors; 330,000 tested, 0.31% active; AID 540303; active = well fitted inhibition curve with a large enough effect; inconclusive = small, poorly fitted or top-dose-only effect; inactive = no such curve, though single readings can be large or run the other way; tested in mouse RAW 264.7 cells; note: potency is the fitted concentration of half-maximal effect; nearly all actives have a fitted effect of over 55% in size
HT1080-NT tox = kills 2HG-producing HT-1080-NT fibrosarcoma cells; HT-1080-NT fibrosarcoma viability, CellTiter-Glo ATP luminescence, 48 h; Potency, µM (titrated, usually from 46.1 µM), for inactives: at the highest dose activity, negative = less viability, hits mostly cytotoxic; 360,000 tested, 1.6% active; AID 686970;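 note: NT is the 2HG producing partner of a matched IDH1 knockdown line; potency is the fitted concentration of half-maximal effect; 0% = DMSO-treated cells and -100% = media-only wells without cells; nearly all actives have a fitted effect of over 55% in size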
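Fibrosarcoma NT cells, 750 per well in 5% FBS RPMI, were exposed to compound for 48 hours. Viability: CellTiter-Glo luminescence.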
IL-1B inflam inh = inhibitors of inflammasome signaling (IL-1 beta secretion); THP-1 LPS/ATP IL-1B secretion, AlphaLISA, 16 h; active compounds read low; activity change, % at 57.5 µM; 360,000 tested, 4.7% active; AID 743279; in the data active = activity change below about -50%; inconclusive = mostly about -30% to -49%
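Secreted IL-1B measured by AlphaLISA bead assay after 16 h compound exposure of THP-1 cells; compounds (final up to 57.5 uM) added 1 h before LPS (250 ng/mL) and ATP (1.25 mM) stimulation; lower signal means less secretion.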
DT40 TDP1 no CPT = qHTS for Inhibitors of human tyrosyl-DNA phosphodiesterase 1 (TDP1): qHTS in cells in absence of CPT | 420,000 tested, 15% active | DT40 Tdp1-/- hTDP1 cells, no CPT, ATP luminescence, 48 h | Potency, µM (doses to about 46.2 µM), for the others: at the top dose activity change, negative = growth inhibition, hits mostly inhibitors | AID 686978, 2013; note: potency is the fitted concentration of half-maximal effect; nearly all actives have a fitted effect of over 55% in size
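Stably hTDP1-transfected Tdp1-null chicken DT40 cells were treated with library compounds minus camptothecin and grown for at least 48 hr at 37 °C, after which cellular ATP was quantified by luminescence.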
Numbers without * were called inactive; ? = inconclusive; . = not tested or not shown; ! = a repeat was not active; [ ] = another dose, or the depositor's remark. Unless noted, calls come from the whole dose curve; as a rule, active = well fitted curve in the direction sought with a large enough effect; inconclusive = small, poorly fitted or top-dose-only effect, or another doubt; inactive = no such curve, though single readings can be large; an effect the other way counts as inactive or inconclusive. Unless noted, % is set by controls: 0 for no effect and ±100 for the full control effect.

SMILES	HT1080 IDH1KD tx	TDP1 cell CPT	uPA surface inh	HT1080-NT tox	IL-1B inflam inh	DT40 TDP1 no CPT
O=C(Cn1cnc2ccccc21)N/N=C/c1cccs1	19.9%	4.7%	2.6%	9.8%	4.5	-4.6%
Cc1cc(NC(=O)CSc2ncc(C(=O)O)n2-c2ccc(F)cc2)no1	0.0%	10.5%	5.7%	2.1%	4.5	-4.3%
CC1CC(C)(C)CC2(C1)NC(=O)N(CC(=O)N1CCN(S(=O)(=O)c3cccs3)CC1)C2=O (stereo not given)	2.8%	?	11.0%	4.9%	5.4	?
CCN1C(=O)c2ccc(C(=O)Nc3c(C)cc(C)cc3C)cc2C1=O	6.9%	36.0%	5.4%	12.4%	2.1	-7.6%
CC(=O)Nc1ccc(Nc2cc(C)nc3c(-c4ccccc4)cnn23)cc1	13µM*	?	2.8%	14.6µM*	-21.4	16.4µM*
COc1cc(OC)cc(-c2sc3ccc(OC)cc3c2C#CCO)c1	?	?	-2.4%	?	-18.1	20.6µM*
CCOc1ccc2nc(NCCO)[nH]c2c1	10.7%	-15.9%	-3.6%	0.7%	43.9	-22.6%
CSCCNC(=O)C1(C)CCN1C(=O)c1cc(C)n(C)n1 (stereo not given)	13.5%	-4.8%	.	23.9%	28.4	-2.2%
Cc1cnc(-n2ncc(C(=O)N(C)CCc3ccccn3)c2-c2cccs2)nc1-c1ccc(F)cc1	.	-14.3%[9.04 µM]	.	.	.	11.6µM*
O=c1c2[nH]c3ccc(F)cc3c2ncn1CCC1=CCCCC1	-3.6%	-3.1%	-0.4%	14.8%	-10.0	-14.3%
CCCCNC(=O)CSc1nc2cc3c(cc2c(=O)n1Cc1ccc(C(=O)NCCc2ccc(OC)c(OC)c2)cc1)OCO3	.	11.9%	.	.	.	-6.6%
CSc1nc2ccc(NC(=O)c3ccccn3)cc2s1	11.6µM*	5.8%	-3.5%	14.6µM*	-10.5	?
CCc1ccc(C(=O)c2cn(CC(=O)Nc3ccc4c(c3)OCCO4)c3ccc(F)cc3c2=O)cc1	.	-20.1%	.	.	.	-17.6%
Cc1ccc(C(=O)NS(=O)(=O)c2ccc(C)cc2)cc1	-3.4%	-15.8%	17.5%	-5.1%	13.9	-0.7%
Cc1cc(=O)n(CC(=O)N2CCN(c3ccc(F)cc3)CC2)c2c1c(C)nn2C	.	18.4µM*	.	.	.	20.6µM*
COc1cc2c(C(=O)N3CCN(c4cccc(Cl)c4)CC3)cn(CC(C)C)c(=O)c2cc1OC	?	23.1µM*	-8.4%	-22.8%	0.0	?
CN(CC(=O)Nc1ccc(Cl)c(C(F)(F)F)c1)C(=O)Cc1ccsc1	-12.2%	16.4µM*	-1.3%	-27.0%	-89.1*	16.4µM*
CSc1ncnc2c1ncn2CCCNCC(c1ccccc1)c1ccccc1	-10.2%	?	.	-6.7%	-2.7	25.9µM*
CCOC(=O)C1=CN(Cc2cccc(-c3cccnc3)c2)S(=O)(=O)N(CC)C1C (stereo not given)	-5.4%	?	-5.5%	-0.1%	-19.3	?
CCOc1ccc(OCc2cccc(C(=O)Nc3ccc(CN4CCCCC4)cc3)c2)cc1	?	8.2µM*	-13.1%	14.6µM*	-100.1*	20.6µM*
COc1cc(CC(=O)NCCCc2ccccc2)cc(OC)c1OC	8.1%	?	-1.2%	2.4%	7.3	20.6µM*
O=C(Nc1cccc(C(=O)O)c1)/C(=C\c1cccc([N+](=O)[O-])c1)NC(=O)c1ccc(Br)cc1	8.8%	10.0%	.	9.6%	-10.3	-3.5%
CCN1CCN(C(CNS(=O)(=O)c2ccc(C)cc2)c2cccnc2)CC1 (stereo not given)	-2.6%	3.5%	6.7%	-1.8%	-4.1	-6.9%
Cc1noc(C)c1CSCC(=O)Nc1cc(S(=O)(=O)N2CCCCC2)ccc1OC(C)C	-5.8%	11.6µM*	6.0%	-2.6%	-20.4	23.1µM*
CC1(C)CC(=O)C=C(c2n[nH]nc2C2CCCCC2)C1	3.5%	-1.4%	.	10.0%	-4.4	-10.8%
SMILES	HT1080 IDH1KD tx	TDP1 cell CPT	uPA surface inh	HT1080-NT tox	IL-1B inflam inh	DT40 TDP1 no CPT
COc1ccccc1/C=C1\CCCC2=C1Nc1nnnn1C2c1ccccc1OC (stereo not given)	?	11.6µM*	-8.4%	-16.2%	-101.3*	11.6µM*
Cc1ccc(NN2C(=O)C=C(c3ccc(Cl)cc3)C2=O)cc1	?	5.8µM*	-11.4%	?	-102.5*	4.11µM*
CCCCN(CCCC)CCCNC(=O)C1CC(c2ccc(C(F)(F)F)cc2)=NO1 (stereo not given)	-5.7%	?	12.9%	-0.2%	?	?
Cc1cc(C)n(Cc2ccc(NC(=O)c3nn(C)cc3[N+](=O)[O-])cc2)n1	6.31µM*	-2.6%	12.3%	10µM*	-62.7*	2.3%
CCC(c1nnnn1Cc1ccco1)N1CCN(c2cc(Cl)ccc2C)CC1 (stereo not given)	-24.6%	?	-2.0%	-25.4%	-60.1*	?
CC[C@](C)(O)c1cc2ccccc2c(=O)o1	14.7%	-10.6%	11.2%	17.6%	0.0	-12.3%
CCOc1ccc2nc(NC(=O)c3nc(SC(C)C)ncc3Cl)sc2c1	.	9.2µM*	.	.	.	8.2µM*
Cc1ccc(CN2CCN(/N=C/c3cccn3C)CC2)c(C)c1	1.5%	23.1µM*	7.8%	1.9%	-6.6	23.1µM*
CN(C)C1=NCCN1CC1CCCCC1	7.0%	-1.8%	-1.8%	4.3%	6.3	-17.4%
CCCCNS(=O)(=O)c1cccc(NC(=O)[C@@H]2O[C@H](CO)[C@H](O)[C@H](O)[C@H]2O)c1	-8.4%	-8.7%	.	16.1%	-11.0	?
Cc1nn(C)c(C)c1S(=O)(=O)N1CCCC(C(=O)N2CCN(c3ccc(Cl)cc3)CC2)C1 (stereo not given)	?	11.6µM*	-9.7%	-2.9%	-23.2	6.51µM*
O=C(Cn1cc(C(=O)c2ccccc2)c(=O)c2cc3c(cc21)OCCO3)Nc1ccc(F)c(F)c1	.	18.4µM*	.	.	.	?
Cc1ccc(OCc2nnc(SCC(=O)c3ccccc3)n2-c2ccccc2)cc1	?	?	.	?	-55.7*	?
Cc1cc(Cl)ccc1C(=O)C1CCCN(C(=O)c2cccc(N3CCCC3=O)c2)C1 (stereo not given)	-1.3%	16.4µM*	-4.5%	-7.2%	10.0	?
C=CC[C@H](CC(=O)N(CCO)Cc1ccccc1)C(=O)N[C@H](COC(=O)[C@@H](CC=C)Cc1ccc(F)cc1)Cc1ccccc1	?	20.6µM*	?	16.4µM*	-55.6*	20.6µM*

Screening data from PubChem.
